# Results taken from PubChem BioAssay (NCATS).
# Records with an inconclusive call do not appear. Entries that show only a call come without a potency. Active and inactive are the calls of the source. Calls come from the whole dose curve; as a rule, active = well fitted curve in the direction sought with a large enough effect; inconclusive = small, poorly fitted or top-dose-only effect, or another doubt; inactive = no such curve, though single readings can be large; an effect the other way counts as inactive or inconclusive.
# Experiments:
# [1] = qHTS assay to identify small molecule inhibitors of chordoma cells - UCH-1 (AID 1259355); conditions: UCH-1 chordoma viability, CellTiter-Glo, 48 h, combination; series mostly up to 46.1 µM; note: nearly all actives have a fitted effect of over 55% in size; note: potency is the fitted concentration of half-maximal effect
# In short: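 Seed 800 cells per well; incubate overnight at 37 C, 5% CO2. Add test compounds (15 concentrations), then the auranofin–topoisomerase-agent combination. Incubate 48hr, add CellTiter-Glo, wait 30min, read luminescence.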
# [2] = qHTS assay to identify small molecule inhibitors of chordoma cells - UCH-2 (AID 1259356); conditions: UCH-2 chordoma viability, CellTiter-Glo ATP luminescence, 48 h; series mostly up to 46.1 µM
# [3] = P-glycoprotein substrates identified in KB-8-5-11 adenocarcinoma cell line, qHTS therapeutic library screen (AID 1346987); conditions: KB-8-5-11 (P-gp overexpressing) viability, CellTiter-Glo, 72 h; series mostly up to 44.5 µM; note: nearly all actives have a fitted effect of over 65% in size; note: potency is the fitted concentration of half-maximal effect
# In short: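 P-gp-mediated resistance screen: KB-8-5-11 cells treated 72 h with compounds in dose-response. CellTiter-Glo viability.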
SMILES,Potency [1],Potency [2],Potency [3]
O=[N+]([O-])c1ccccc1,inactive,inactive,inactive
CCN1C[C@]2(COC)[C@H](O)C[C@H](OC)[C@@]34[C@@H]5C[C@@]6(O)[C@H](OC(=O)c7ccccc7)[C@@H]5[C@@](OC(C)=O)([C@@H]([C@H](OC)[C@H]23)[C@@H]14)[C@@H](O)[C@@H]6OC,inactive,,inactive
O=P(O)(O)C(Cl)(Cl)P(=O)(O)O,inactive,inactive,inactive
O=c1[nH]cc(N(CCCl)CCCl)c(=O)[nH]1,inactive,inactive,inactive
CC(C)Nc1ccc(Nc2ccccc2)cc1,inactive,inactive,20.6 µM (active)
CCCCC[C@@H](O)C1C(=O)OC(C)[C@H](O)/C=C/C=C/C=C/C=C/C=C(\C)C(O)C(O)C(O)C[C@H](O)C[C@H](O)C[C@H](O)C[C@H](O)C[C@@H]1O (some centres undefined),inactive,inactive,inactive
COC1=CC=C2[C@H]3Cc4ccc(OC)c5c4[C@@]2(CCN3C)[C@H]1O5,inactive,inactive,inactive
C[N+]1([O-])[C@@H]2CC[C@H]1CC(OC(=O)C(CO)c1ccccc1)C2 (some centres undefined),inactive,inactive,inactive
CC[N+](C)(CC)CCOC(=O)C(O)(c1ccccc1)c1ccccc1,inactive,inactive,inactive
COC(COC(N)=O)C1=C(N2CC2)C(=O)C(C)=C(N2CC2)C1=O (centres undefined),2.24 µM (active),,6.51 µM (active)
O=C(NC(=O)c1c(F)cccc1F)Nc1ccc(Cl)c(Oc2ncc(C(F)(F)F)cc2Cl)c1,inactive,inactive,inactive
CCOc1ccc2c3c1O[C@H]1[C@@H](O)C=C[C@H]4[C@@H](C2)N(C)CC[C@@]341,inactive,inactive,inactive
